Activity calls are given as the source filed them.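 Rule for the calls: active = target enzyme inhibited at least 50% at a set dose, and selective over every off-target enzyme by a set factor; inactive = weaker inhibition or too little selectivity.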
Experiments:
[1] = pPAFAH inhibition and serine hydrolase selectivity, SAR follow-up, selectivity assay for pPAFAH inhibitor project, biochemical, gel-based, FP-Rh fluorescence, complex proteome, SAR compounds (AID 588774); conditions: gel-based competitive ABPP, MW 30 kDa, anti-targets inhibited, at 10 µM;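 for inhibition: 0% = DMSO-only band intensity and 100% = blank gel background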
MW 30 kDa = experiment: as above; conditions: gel-based competitive ABPP, at 10 µM, stronger effect = higher value

## Cc1cc(N2CCN(C(=O)Oc3ccc(C(F)(F)F)cc3)CC2)c2ccccc2n1
[1]
  anti-target count: 1
MW 30 kDa
  inhibition: 0% (inactive)

## O=C(N1CCOCC1)n1oc2cc(Cl)ccc2c1=O
[1]
  anti-target count: 6
MW 30 kDa
  inhibition: 78% (inactive)

## O=C(Oc1noc2cc(Cl)ccc12)N1CCOCC1
[1]
  anti-target count: 3
MW 30 kDa
  inhibition: 97% (inactive)

## Cc1cc(N2CCN(C(=O)Oc3ccc(-n4cccc4)cc3)CC2)c2ccccc2n1
[1]
  anti-target count: 0
MW 30 kDa
  inhibition: 0% (inactive)

## Cc1cc(N2CCN(C(=O)n3ncc(-c4ccccc4)n3)CC2)c2ccccc2n1
[1]
  anti-target count: 9
MW 30 kDa
  inhibition: 88% (inactive)

## Cc1cc(N2CCN(C(=O)Oc3ccc([N+](=O)[O-])cc3)CC2)c2ccccc2n1
[1]
  anti-target count: 2
MW 30 kDa
  inhibition: 0% (inactive)

## Cc1cc(N2CCN(C(=O)Oc3noc4cc(Cl)ccc34)CC2)c2ccccc2n1
[1]
  anti-target count: 4
MW 30 kDa
  inhibition: 0% (inactive)

## Cc1cc(N2CCN(C(=O)n3oc4cc(Cl)ccc4c3=O)CC2)c2ccccc2n1
[1]
  anti-target count: 3
MW 30 kDa
  inhibition: 39% (inactive)

## Cc1cc(N2CCN(C(=O)n3ncc(-c4ccc([N+](=O)[O-])cc4)n3)CC2)c2ccccc2n1
[1]
  anti-target count: 9
MW 30 kDa
  inhibition: 91% (inactive)

## Cc1cc(N2CCN(C(=O)Oc3ccc(C4CCCCC4)cc3)CC2)c2ccccc2n1
[1]
  anti-target count: 0
MW 30 kDa
  inhibition: 0% (inactive)

## Cc1cc(N2CCN(C(=O)n3ncc(-c4ccc(Cl)c(Cl)c4)n3)CC2)c2ccccc2n1
[1]
  anti-target count: 8
MW 30 kDa
  inhibition: 93% (inactive)

## Cc1cc(N2CCN(C(=O)Oc3ccc(-c4ccc(Br)cc4)cc3)CC2)c2ccccc2n1
[1]
  anti-target count: 0
MW 30 kDa
  inhibition: 0% (inactive)

## Cc1cc(N2CCN(C(=O)Oc3ccc(C4CCCC4)cc3)CC2)c2ccccc2n1
[1]
  anti-target count: 0
MW 30 kDa
  inhibition: 0% (inactive)

## COc1ccc(-c2cnn(C(=O)N3CCN(c4cc(C)nc5ccccc45)CC3)n2)cc1
[1]
  anti-target count: 8
MW 30 kDa
  inhibition: 79% (inactive)

## O=C(Oc1noc2cc(Cl)ccc12)N1CCCCC1
[1]
  anti-target count: 2
MW 30 kDa
  inhibition: 100% (inactive)

## Cc1cc(N2CCN(C(=O)n3ncc(-c4ccc(OC(F)(F)F)cc4)n3)CC2)c2ccccc2n1
[1]
  anti-target count: 9
MW 30 kDa
  inhibition: 100% (inactive)

## Cc1cc(N2CCN(C(=O)Oc3ccc(-c4ccccc4)cc3)CC2)c2ccccc2n1
[1]
  anti-target count: 0
MW 30 kDa
  inhibition: 0% (inactive)

Reference: PubChem BioAssay AID588774 (The Scripps Research Institute Molecular Screening Center, 2011)
